These results are taken from PubChem BioAssay (NCI).

Each structure is given as a SMILES string. Several values for one entry are separate records, joined by “and”; a condition that tells them apart may be missing. Equal entries are not always repeated. About 83,000 compounds went through this panel and 20% of them were active in at least one assay; those are over-represented in the sample as a whole.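 Interpretation: 100, growth as untreated; towards 0, rising growth inhibition; 0, no net growth; 0 to -100, cell death. Compounds scoring below 10 were considered active.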 Some compounds were tested as several samples or in several runs, with calls that do not always agree. Activity calls are given as the source filed them.

This assay relates to MDA-MB-468 breast. The experiment in a line: NCI-60 one-dose screen, 48 h (100 = growth as untreated, 0 = no growth, -100 = all killed). Particulars: 10 µM unless noted.
As to `Nc1c(Br)cc(Br)cc1-c1n[nH]c(=O)[nH]c1=O`, the growth is 104% (inactive). The figure for `Nc1ncnc2c1ncn2C1(CO)OCC(O)C(O)C1O` (configuration not stated) is 108% (inactive). The figure for `CCCCSc1nnc(-c2ccc(-c3ccc(Cl)cc3)nc2C)o1` is 107% (inactive). The figure for `COC(=O)C1=NNC(=S)N(c2cc(C)[nH]n2)C(=O)C1` is 108% (inactive); for `C=C(C)[C@@H]1CC[C@]2(C(N)=O)CC[C@]3(C)[C@H](CC[C@@H]4[C@@]5(C)C/C(=C/c6cccnc6)[C@H](O)C(C)(C)[C@@H]5CC[C@]43C)[C@@H]12` it is 23.6% [100 µM] (inactive). In the case of `CN1CCN(c2ccc3nc(-c4c(N)c5c(F)cccc5[nH]c4=O)[nH]c3c2)CC1`, the growth is 108% (inactive) and 102% (inactive). With `CN(C)C(=O)c1cc2cnc(Nc3ccc(-c4csc5c(=O)cc(N6CCOCC6)oc45)cc3)nc2n1C1CCCC1` the figure was -5.41% (active); with `CCC(NC(c1cc2cccc3ccc4cccc1c4c32)c1nnnn1C(C)(C)C)C1CCCCC1` (configuration not stated), 7.35% (active).

For `N#CC1=C(N)Oc2c(ccc3ccccc23)C1c1ccccc1` (configuration not stated), the growth was 23.1% (inactive).

For the molecule `Cc1ccc(CNc2c3ccccc3nc3cc(NC(=O)CCN4CCCC4)ccc23)cc1`, the growth was -29.3% (active). For `COc1cccc(CCC2CCCN(c3cc(C)nc(N)n3)C2)c1` (configuration not stated), the growth is 26.1% (inactive).

`CCNC(=O)Oc1ccc(/C(=C(/C)Cc2ccc(OC)cc2)c2ccc(OCCN3CCCCC3)cc2)cc1`: the growth was 42.4% (inactive). For `CCCCCCCC(=O)SCC/C=C/[C@@H]1CC(=O)NCc2cccc(n2)CN(Cc2ccc(Cl)cc2)CC(=O)N[C@@H](C(C)C)C(=O)O1`, the growth was 44.6% (inactive). For `NC(=O)CSSCC(N)=O`, the growth was 105% (inactive). The figure for `O=C(O)c1ccccc1C(=O)c1ccc(I)cc1` is 108% (inactive).

With `c1ccc(C(Nc2ccccn2)(c2ccccc2)c2ccccc2)cc1`, the growth was 52.7% (inactive). As for `O=C1NC(=C(Cl)Cl)/C(=N/S(=O)(=O)N2CCCCC2)N1`, the growth is -38% (active).

For the molecule `COc1cc(/C=N/NC(=O)c2cn(C3CC3)c3c(OC)c(N4CC5CCCNC5C4)c(F)cc3c2=O)ccc1O` (configuration not stated), the growth was 54.8% (inactive).

In the case of `O=C1CC(c2cccc(F)c2)c2c(n[nH]c2-c2ccc(Cl)cc2)N1` (configuration not stated), the growth is 68.4% (inactive). Turning to `Nc1c(C(=O)Nc2cccc(C(F)(F)F)c2)sc2nc3c(cc12)CCCCCC3`, the growth is -24.9% (active). Take `COc1ccc(OC)c(/C=C2\Oc3cc(O)ccc3C2=O)c1`: the growth was 102% (inactive). The figure for `CCOC(=O)c1cnc(SCC)nc1SC#N` is 124% (inactive). With `Cn1c2c(Cl)c(Cl)ccc2c2cc(N)[nH]c(=O)c21` the figure was 88.9% (inactive); with `COc1ccc(-c2ccc(-c3ccc(C(=N)N)cn3)s2)cc1Cl`, -68.5% (active); with `COc1ccc(NC(=O)c2ccc(Cl)cc2Cl)cc1`, 96.5% (inactive). The figure for `CCOC(=O)c1ccc[nH]1` is 100% (inactive); for `CC(C)(C)OC(=O)N1C=C/C(=C\Cn2cc(-c3ccccc3)nn2)CC1` it is 26.4% (inactive). Turning to `Cn1ccc(Nc2nccc(Oc3ccc(C(=O)Nc4cccc(F)c4)c(Cl)c3)n2)c1`, the growth was -12.3% (active). On to `COc1ccc(OC)c(/C=C2\Oc3cc(OCCN4CCC(Cc5ccccc5)CC4)ccc3C2=O)c1`, for which the growth was 64.8% (inactive). The figure for `COc1cc(Cl)cc(-c2nn(C(=O)NS(=O)(=O)c3ccc(Cl)cc3)cc2-c2ccncc2)c1` is 83.7% (inactive); for `C=C(C)[C@@H]1CC[C@]2(C(=O)O)CC[C@]3(C)[C@H](CC[C@@H]4[C@@]5(C)C/C(=C/c6cccc(I)c6)C(=O)C(C)(C)[C@@H]5CC[C@]43C)[C@@H]12` it is 25.6% (inactive); for `COc1ccc(/C=C/C(=O)c2ccc(O)c(CN3CCN(c4cc5c(cc4F)c(=O)c(C(=O)O)cn5C4CC4)CC3)c2)cc1` it is 3.04% (active). Turning to `COc1cc(C2C(C#N)=C(N)OC3=C2C(=O)c2ccccc2C3=O)cc(OC)c1O` (configuration not stated), the growth was 106% (inactive).

For the molecule `O=C(Cc1ccccc1)Nc1nc(O)c(/C=C2\C(=O)C=Cc3ccccc32)s1`, the growth is 95.9% (inactive). The figure for `CC1=C(/C=C/C(C)=C/C=C/C(C)=C/C=N/NC(=S)NC(=S)N/N=C/C=C(C)/C=C/C=C(C)/C=C/C2=C(C)CCCC2(C)C)C(C)(C)CCC1` is 10.1% (inactive) and -26.7% (active); for `NC(=O)c1ccc2c(c1)OCO2` it is 88.9% (inactive).

As to `NC(=N\N=C/c1ccccc1[N+](=O)[O-])/C(N)=N\N=C/c1ccccc1[N+](=O)[O-]`, the growth is 101% (inactive).
